# In PubChem BioAssay (NCI):
# “And” between values parts separate entries of the source, which are not always exact repeats. Equal entries are not always repeated. Compounds without any hit were thinned out: in the full panel of roughly 83,000, 20% have a hit.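 For each line, cells grew in 96-well plates with the test compound present at a single concentration for 48 hours.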 The source made the active and inactive calls. The calls were made as follows: active = growth percent below 10; inactive = the rest.
# Tested on: HL-60(TB) leukemia
# Test: NCI-60 one-dose screen, 48 h (100 = growth as untreated, 0 = no growth, -100 = all killed)
# Conditions: 10 µM unless noted
row,SMILES,growth
1,CCOC(=O)c1c(Nc2ccccc2)nn2c(N)c(C#N)c(-c3ccc(Cl)cc3)nc12,102% (inactive)
2,Cc1ccc(NC(=S)NNC(=S)Nc2ccc(C)cc2)cc1,97.1% (inactive)
3,Nc1nc(-c2cccc([N+](=O)[O-])c2)c(N=Nc2ccc(Br)cc2)s1,100% (inactive)
4,CCOP(=O)(OCC)OC[C@]12CCC(C)(C)C=C1[C@H]1CC[C@@H]3[C@@]4(C)CC[C@H](OP(=O)(OCC)OCC)C(C)(C)[C@@H]4CC[C@@]3(C)[C@]1(C)CC2,-22.1% (active)
5,O=S(=O)(Nc1ccc(-n2cnc3cc(-c4ccc(O)cc4)ccc32)cc1)C1CC1,56.9% (inactive)
6,CC1=C(C)C(=O)C(Nc2ccc3c(c2)OCO3)=C(Br)C1=O,44.2% (inactive)
7,CS(=O)(=O)c1nccc(-c2c(-c3cccc(OCc4ccc(Cl)c(C(F)(F)F)c4)c3)nc3sccn23)n1,12.5% (inactive)
8,CC(Nc1ncnc2ccc(-c3cnc(N)nc3)cc12)c1ccccc1 (stereo not given),35.3% (inactive)
9,O=C(CCCCCCNC(=O)C(O)(O)C(F)(F)F)Nc1ccc(Cl)cc1,9.84% (active)
10,COc1ccc(-c2nc3ccc(-c4nnc(SCC(=O)Nc5ccc(C(=O)/C=C/c6ccc(Cl)cc6)cc5)o4)cc3[nH]2)cc1,94.1% (inactive)
11,COC(=O)c1c(C(=O)OC)c2n(CC(=O)Nc3cccc4cccnc34)c3ccccc3n2c1C(=O)c1ccc(C)cc1,99.2% (inactive)
12,CCCCCCNC(=O)Oc1ccc(/C(=C(\C)c2ccc(OC)cc2)c2ccc(OCCN(C)C)cc2)cc1,56.3% (inactive)
13,CC1CCc2c(sc3nc(SCC(=O)N/N=C/c4cccc(O)c4O)n(-c4ccccc4)c(=O)c23)C1 (stereo not given),93.6% (inactive)
14,CCCCN1C(=O)/C(=c2\sc3n(c2=O)C2C(NN=3)N(CC)C(=O)N2CC)c2cc(C)ccc21 (stereo not given),93.2% (inactive)
15,CCOC(=O)Nc1ccc(-c2nc(-c3cccc(O)c3)c(-c3ccnc(Br)c3)[nH]2)cc1,-11.1% (active)
16,Cn1c(SCC(=O)c2ccc(F)cc2)nc2ccccc2c1=O,97.9% (inactive)
17,O=C(NNc1nc2cc(F)c(F)cc2n2c(CN3CC4CNCC4C3)ccc12)c1cnccn1 (stereo not given),-1.93% (active)
18,Cc1cccc2c3c(sc12)C(c1ccc(F)cc1)C(C#N)=C(/N=C/c1ccc(Cl)cc1)O3 (stereo not given),2.41% (active)
19,CS(=O)(=O)c1ccc2c(c1)c1c(n2Cc2ccc(Cl)cc2)CCCC1,70.5% (inactive)
20,COCCC[C@H]1O[C@@](O)([C@H](C)[C@@H]2CC(OC)C(O)/C=C(C)/C=C(C)/C=C(\C)C(OC3O[C@@H](C)[C@H](O)C(O)[C@@H]3O)C(C)/C=C(C)/C=C(OC)/C=C(\C)C(=O)O2)C(OC)C(O)[C@]1(C)O[C@H]1C[C@@H](O)[C@H](O[C@H]2C[C@](C)(O)[C@H](O)C(C)O2)C(C)O1 (stereo not given in full),36% (inactive)

row,SMILES,growth
1,CCCC(=O)NC(c1cccc(N(C)C)c1)c1cc(C)c2cccnc2c1O (stereo not given),0.32% (active)
2,Nc1ncc(-c2ccc3ncnc(N4CCc5cc(F)c(Cl)cc54)c3c2)cn1,7.66% (active)
3,O=C(/C=C/c1ccccc1Cl)Nc1ncc(Cc2cc(Cl)ccc2Cl)s1,3.08% (active)
4,C/C=C/CC(C)C(O)[C@H](NC(=O)[C@@H]1CCCN1C(=O)[C@](C)(CC)NC(=O)CCCCCCCCC)C(=O)N[C@@](C)(CC)C(=O)N[C@@H](CCC(N)=O)C(=O)N[C@H](CCC(N)=O)C(=O)NC(C)(C)C(=O)NC(C)(C)C(=O)N[C@@H](CCC(N)=O)C(=O)N[C@H](CC(C)C)C(=O)N[C@H](CO)CC(C)C (stereo not given in full),52.5% (inactive) and -38.8% (active)
5,Cc1ccc(-c2cc3nc(C(Cl)Cl)nc(-c4cccs4)n3n2)cc1,23.9% (inactive)
6,COc1ccc(/C(N)=N/C(N)=N/c2nc3ccccc3s2)cc1,108% (inactive)
7,CCOC(=O)Nc1ccc2c(ccn2C(=O)c2cccc(F)c2)c1,12.3% (inactive)
8,COc1cc(/C=C/C(=O)c2ccc(N3CCN(C)CC3)cc2)ccc1F,50% (inactive)
9,CCOC(=O)c1c(NC(=O)c2ccc(C(C)(C)C)cc2)sc2cc(OCCN3CCCCC3)ccc12,27.1% (inactive)
10,Fc1ccc(-c2cc3nc(C(Cl)Cl)nc(-c4ccc(Cl)cc4)n3n2)cc1,-4.23% (active)
11,COc1ccc(/C=N\NC(=O)c2ccc3nc(-c4ccc(Br)cc4)[nH]c3c2)cc1,84.4% (inactive)
12,Cc1ccc(-n2cc(/C=C/C(=O)c3ccc(S(C)(=O)=O)cc3)c(-c3ccc(S(C)(=O)=O)cc3)n2)cc1,69.4% (inactive)
13,COc1ccc(/C=N/NC(=O)c2[nH]c3ccc(Br)cc3c2-c2ccccc2)o1,-20.2% (active)
14,Nc1nc(Nc2ccccc2SSc2ccccc2Nc2nc(N)nc(-c3ccc4ccccc4c3)n2)nc(-c2ccc3ccccc3c2)n1,112% (inactive)
15,C#C[C@]1(O)CC[C@H]2[C@@H]3CC=C4c5sc(N6CCN(C)CC6)nc5CC[C@]4(C)[C@H]3CC[C@@]21C,6.2% (active)
16,O=C(CSc1cc[n+](CCCCO)c2ccccc12)n1ccc2ccccc21,106% (inactive)
17,O=C(O)c1ccc(-n2cc(CNc3cccc(Cl)c3)c(-c3ccc(F)cc3)n2)cc1,105% (inactive)
18,O=C(/C=C/Nc1ccc(S(=O)(=O)O)cc1)c1ccc(F)cc1,102% (inactive)
19,O=S(=O)(NCCCNc1nccc(-c2[nH]c(-c3ccccc3)nc2-c2ccc(F)c(O)c2)n1)c1cccc2ccccc12,59.4% (inactive)
20,O=C(CSc1nc2ccccc2c(=O)n1-c1ccccc1)Nc1ccc(-c2nc3ccc([N+](=O)[O-])cc3[nH]2)cc1,89.3% (inactive)
